sEH act – soluble epoxide hydrolase (human) activation | activation, % at 2 µM | P34913 | AID 717 | 91,000 compounds, 0.04% hits | purified human sEH enzymatic activity, activator screen; in the data active means activation above about 37%
CYP2C19 inhib – blocks human cytochrome P450 2C19; CYP2C19 Supersomes, luciferin-H EGE luminescence, 30 min; 96,000 compounds, 21% hits; inhibition, % at 5 µM;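 active means CYP2C19 inhibition above a set limit at 5 µM in the primary screen, cut at about 50% in these data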;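 further: plate controls were negative control wells for no effect and 2.5 mM tranylcypromine positive control for full effect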
Target sequence (P33261 whole entry, looked up): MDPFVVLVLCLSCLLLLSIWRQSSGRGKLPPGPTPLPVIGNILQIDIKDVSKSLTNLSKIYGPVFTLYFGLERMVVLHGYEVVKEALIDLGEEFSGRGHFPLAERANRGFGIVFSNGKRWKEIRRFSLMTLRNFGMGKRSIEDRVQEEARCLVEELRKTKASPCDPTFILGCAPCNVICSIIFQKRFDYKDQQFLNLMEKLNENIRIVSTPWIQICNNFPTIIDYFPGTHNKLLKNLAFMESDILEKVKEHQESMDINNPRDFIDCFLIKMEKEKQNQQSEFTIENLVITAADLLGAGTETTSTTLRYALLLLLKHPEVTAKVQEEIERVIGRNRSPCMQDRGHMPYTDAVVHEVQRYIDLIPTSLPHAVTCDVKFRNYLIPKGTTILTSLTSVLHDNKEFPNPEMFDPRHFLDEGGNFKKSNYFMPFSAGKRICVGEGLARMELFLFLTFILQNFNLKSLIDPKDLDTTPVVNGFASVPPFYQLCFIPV
CYP2C9 inh – blocks human cytochrome P450 2C9. P11712. CYP2C9 Supersomes, luciferin-H conversion, luminescence. inhibition, % at 5 µM. 96,000 compounds, 20% hits. AID 777;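 active means blocking of liver enzyme CYP2C9 beyond about 50% at 5 µM, limit read from the data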
sEH inhibitor – blocks human soluble epoxide hydrolase activity; P34913; recombinant human sEH enzymatic activity assay; inhibition, % at 2 µM; 91,000 compounds, 0.34% hits; AID 707; in the data active means inhibition above about 80%
CYP2C19 act – cytochrome P450 2C19 (human) activation; P33261; recombinant CYP2C19, luciferin-H EGE luminescence; stronger effect = higher value; 0 = fully inhibited enzyme, 1 = untreated enzyme; activation factor at 5 µM; 96,000 tested, under 10 active;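 active means activation factor of at least 2 at 5 µM in the primary screen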;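 further: 0 = wells with 2.5 mM tranylcypromine and 1 = vehicle-only wells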
CYP2C9 act – increases human cytochrome P450 2C9 activity | P11712 | recombinant CYP2C9, luciferin-H conversion, luminescence; stronger effect = higher value; factor 1 = untreated enzyme, 0 = blocked | activation factor at 5 µM | 96,000 compounds, 1.4% hits;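 active means activation factor of 2 or more for CYP2C9 at a 5 µM dose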;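 further: 0 = sulfaphenazole-blocked wells and 1 = vehicle-only wells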
Numbers without * were called inactive. These entries were drawn from the full list.

COc1ccc(OC)c(-c2cc(C(=O)NCCCn3ccnc3)no2)c1 was read as CYP2C19 inhib 75*, CYP2C9 inh 22, CYP2C19 act 0.2 and CYP2C9 act 0.8.
For O=C(Nc1ccc(Cl)cc1-c1nc2ccccc2s1)c1ccco1 the results were sEH act 0, CYP2C19 inhib -15, CYP2C9 inh 12, sEH inhibitor 3, CYP2C19 act 1.1 and CYP2C9 act 0.9.
Screening CCCCn1c(SCC(=O)Nc2nc(C)cs2)nnc1-c1cccnc1 returned sEH act 20, CYP2C19 inhib 0, CYP2C9 inh -6, sEH inhibitor -20, CYP2C19 act 1 and CYP2C9 act 1.1.
Screening CCOCCCNC(=O)c1cc2sc(Cl)cc2n1CC returned CYP2C19 inhib 52*, CYP2C9 inh 22, CYP2C19 act 0.5 and CYP2C9 act 0.8.
`CCN(C(=O)CN1CCN(C)CC1)c1cccc2ccccc12` gave sEH act -1, CYP2C19 inhib -14, CYP2C9 inh -6, sEH inhibitor 4, CYP2C19 act 1.1 and CYP2C9 act 1.1.
`O=C(O)CCc1nc2ccccc2n(CCc2ccccc2)c1=O` gave sEH act -8, CYP2C19 inhib 24, CYP2C9 inh -4, sEH inhibitor 8, CYP2C19 act 0.8 and CYP2C9 act 1.
For Cc1cc(S(=O)(=O)NC(C)C)ccc1OCC(=O)N1CCOCC1 the results were sEH act 6, CYP2C19 inhib 12, CYP2C9 inh 29, sEH inhibitor -3, CYP2C19 act 0.9 and CYP2C9 act 0.7.
Screening O=C(CSc1nc2ccccc2c(=O)[nH]1)N1CCCCCC1 returned sEH act -1, CYP2C19 inhib 12, CYP2C9 inh 25, sEH inhibitor 0, CYP2C19 act 0.9 and CYP2C9 act 0.8.
COc1cccc(C(=O)Nc2cc(NC(=O)c3ccco3)ccc2OC)c1 was read as sEH act 1, CYP2C19 inhib 29, CYP2C9 inh 32, sEH inhibitor 0, CYP2C19 act 0.7 and CYP2C9 act 0.7.
`c1ccc(CNn2c(N3CCOCC3)nc3ccccc32)cc1` gave sEH act 5, CYP2C19 inhib 70*, CYP2C9 inh 5, sEH inhibitor -5, CYP2C19 act 0.3 and CYP2C9 act 0.9.
For Nc1nc(SCC(=O)Nc2ccccc2Sc2ccc(Cl)cc2)n[nH]1 the results were sEH act -2, CYP2C19 inhib 100*, CYP2C9 inh 99*, sEH inhibitor 3, CYP2C19 act 0 and CYP2C9 act 0.
`COc1ccc(-c2cc(C(F)F)n3ncc(C(=O)NCC4CCCO4)c3n2)cc1` (centres undefined) gave sEH act 20, CYP2C19 inhib 13, CYP2C9 inh 30, sEH inhibitor -21, CYP2C19 act 0.9 and CYP2C9 act 0.7.
For CC1(C)C(N(O)C(=O)Nc2ccc(Cl)cc2)N(c2ccc(Cl)cc2)C(=O)N1CC(=O)NN (centres undefined) the results were sEH act -16, CYP2C19 inhib 35, CYP2C9 inh 41, sEH inhibitor 15, CYP2C19 act 0.6 and CYP2C9 act 0.6.
Screening O=C(N1CCOCC1)N1CCN(S(=O)(=O)N2CCOCC2)CC1 returned sEH act -5, CYP2C19 inhib 0, CYP2C9 inh 6, sEH inhibitor 3, CYP2C19 act 1 and CYP2C9 act 0.9.
CC1=C(C(=O)OCc2ccc3c(c2)OCO3)C(c2ccc(Cl)cc2)NC(=O)N1 (centres undefined) was read as CYP2C19 inhib 19, CYP2C9 inh 42, CYP2C19 act 0.8 and CYP2C9 act 0.6.
`COc1ccc(C(=O)OCCN2C(=O)c3ccccc3C2=O)cc1` gave sEH act 6, CYP2C19 inhib 93*, CYP2C9 inh 72*, sEH inhibitor -5, CYP2C19 act 0.1 and CYP2C9 act 0.3.
O=C(NCc1ccccc1)C1CCCN(C(=O)Nc2ccccc2)C1 (centres undefined) was read as sEH act -3, CYP2C19 inhib 67*, CYP2C9 inh 44, sEH inhibitor 6, CYP2C19 act 0.3 and CYP2C9 act 0.6.
`CC(C)CC(OC(=O)c1nsc(Cl)c1Cl)C(=O)NCc1cccs1` (centres undefined) gave sEH act 0 and sEH inhibitor 3.
